Measurements as given in PubChem BioAssay (NCATS).
“And” between values parts separate entries of the source, which are not always exact repeats. Equal values may be shown once. Inconclusive results are not listed. A call without a number means that no potency is given here. Unmarked numbers belong to inactive results. The source made the active and inactive calls. Calls follow the shape of the dose curve; as a rule, active = well fitted curve in the direction sought with a large enough effect; inconclusive = small, poorly fitted or top-dose-only effect, or another doubt; inactive = no such curve, though single readings can be large; an effect the other way counts as inactive or inconclusive.

Legend:
[1] = molecular target: Cellular tumor antigen p53 (Homo sapiens) (UniProt P04637); assay: Primary qHTS for small molecule compounds that upregulate eGFP-tagged delta133p53alpha (in N-terminal) cells. (AID 2060322); settings: NCI-H358 eGFP-delta133p53alpha fluorescence, 24 h; activation: hits give high values;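 also: cells pre-induced with doxycycline then dosed without doxycycline; series mostly up to about 56 µM; nearly all actives have a fitted effect of over 75% in size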
Chain of Cellular tumor antigen p53 (Homo sapiens) (P04637 whole entry, looked up): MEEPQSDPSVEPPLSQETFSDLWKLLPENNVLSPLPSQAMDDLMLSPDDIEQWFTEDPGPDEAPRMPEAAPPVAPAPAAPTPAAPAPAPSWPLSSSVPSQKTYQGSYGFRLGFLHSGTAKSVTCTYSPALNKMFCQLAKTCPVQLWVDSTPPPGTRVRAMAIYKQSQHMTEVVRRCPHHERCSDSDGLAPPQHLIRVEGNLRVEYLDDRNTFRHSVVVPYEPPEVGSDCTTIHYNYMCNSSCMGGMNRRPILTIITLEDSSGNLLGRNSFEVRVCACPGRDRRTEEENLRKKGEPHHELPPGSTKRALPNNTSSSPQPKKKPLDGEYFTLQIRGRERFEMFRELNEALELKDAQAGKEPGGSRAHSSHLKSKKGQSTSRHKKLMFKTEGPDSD
How it was run: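 NCI-H358 cells pre-induced 24 h with 10 ng/ml doxycycline for eGFP-delta133p53alpha, plated dox-free and exposed 24 h at 37C to titrated compounds. Fixed, Hoechst-stained; gated GFP peak intensity by laser scanning cytometry, normalized to DMSO (0%) and 57.5 uM 5-azacytidine (100%).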

[2] = molecular target: Aldehyde dehydrogenase, mitochondrial (Homo sapiens) (UniProt P05091); assay: qHTS for Inhibitors of the Aldehyde Dehydrogenase Family (ALDH2) Primary screen (AID 2061308); also: nearly all actives have a fitted effect of over 55% in size

Structure (SMILES) | activation [1] | Potency [2]
COC(=O)C1=CO[C@@H](O[C@@H]2O[C@H](CO)[C@@H](O)[C@H](O)[C@H]2O)[C@@H]2[C@@H](C)[C@@H](O)C[C@H]12 | -11.5% | inactive
C[C@@H]1O[C@@H](O[C@H]2[C@@H]3C=CO[C@@H](O[C@@H]4O[C@H](CO)[C@@H](O)[C@H](O)[C@H]4O)[C@@H]3[C@@]3(CO)O[C@@H]23)[C@H](O)[C@H](OC(=O)/C=C/c2ccc(O)c(O)c2)[C@H]1O | 2.29% | inactive
COc1cc(C(=O)OCC2=CCC3C(C(=O)O)=COC(O[C@@H]4O[C@H](CO)[C@@H](O)[C@H](O)[C@H]4O)C23)ccc1O (stereo not given in full) | -9.82% | inactive
COc1cc(C2Oc3c(OC)cc(CCCO)cc3C2CO)ccc1O (stereo not given) | -18.8% | inactive
O=C(NO)c1ccc(CC(=O)N(CCO)c2ccccc2)cc1 | -8.59% and 7.82% | inactive
CC1CCC2C(C(=O)O)=CC3(O)CC(C)(C)CC123 (stereo not given) | -22.3% | inactive
COc1ccc(-c2ccc3c(N4CCOCC4C)nc(N4CCOCC4C)nc3n2)cc1CO (stereo not given) | 7.14% | inactive
CC1=C2C[C@H]3OC(=O)[C@H](O)[C@@]4(O)[C@@H](C)[C@@H](O)[C@H](O)C([C@@]2(C)[C@H](O)[C@@H](O)C1)[C@@]34C (stereo not given in full) | -11.5% | inactive
CC(C)(O)C1OC1C1=CC(=O)C2(C)OC2C1O (stereo not given) | 1.79% | inactive
COc1cc([C@@H]2Oc3c(OC)cc(CCCO)cc3[C@@H]2CO[C@@H]2O[C@H](CO)[C@@H](O)[C@H](O)[C@H]2O)ccc1O | -9.16% | inactive
